Assay results from PubChem BioAssay (NCATS).
Inconclusive results are not listed. Activity calls are given as the source filed them. Unless noted, the call rests on the fitted dose curve; in most records, active means well fitted curve in the direction sought with a large enough effect; inconclusive means small, poorly fitted or top-dose-only effect, or another doubt; inactive means no such curve, though single readings can be large; an effect the other way counts as inactive or inconclusive.

Columns and labels:
[1] = qHTS for Inhibitors of Plasmodium falciparum (DD2) proliferation (AID 504314);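 further: parasite DNA measured by SYBR Green fluorescence after red cell lysis; plate controls were DMSO vehicle for no effect and artemisinin wells for full effect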
Outline: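 Fluorescence read-out (ex 485/em 535 nm) of SYBR Green-stained parasite DNA quantifies intraerythrocytic growth. Cultures at 0.3% parasitemia and 2.5% hematocrit were treated for 72 h; data normalized to DMSO and 0.29 uM artemisinin wells.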

[2] = qHTS for Inhibitors of Plasmodium falciparum (GB4) proliferation (AID 504315);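 further: 0% = DMSO vehicle and -100% = 0.29 µM artemisinin control; nearly all actives have a fitted effect of over 50% in size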
Outline: (§1)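 Erythrocytes infected with P. falciparum line (0.3% parasitemia, 2.5% hematocrit final) incubated with compounds 72 h at 37 °C, 5% CO2; SYBR Green lysis buffer added, fluorescence read next day. Normalized to 0.29 uM artemisinin and DMSO.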

[3] = qHTS for Inhibitors of Plasmodium falciparum (HB3) proliferation (AID 504318);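 further: 0% = DMSO vehicle and -100% = artemisinin control; nearly all actives have a fitted effect of over 60% in size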
Outline: as §1

[4] = qHTS for Inhibitors of Plasmodium falciparum (CP250) proliferation (AID 504320);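 further: plate controls were DMSO vehicle for no effect and 0.29 µM artemisinin control for full effect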
Outline: as §1

[5] = target: Atrial natriuretic peptide receptor 1 (Homo sapiens) (UniProt P16066); assay: Natriuretic polypeptide receptor (hNpr1) antagonism - Pilot CMLD screen (AID 1347052; calls by dose curve;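 further: HEK293 cells with hNpr1 stimulated by hNppA peptide at 0.1 nM; cGMP level read as GloSensor luciferase luminescence after agonist stimulation; series mostly up to about 9.2 µM; on the % scale 0 is the no-effect control and ±100 the full control effect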)
Atrial natriuretic peptide receptor 1 (Homo sapiens), sequence (P16066 whole entry, looked up): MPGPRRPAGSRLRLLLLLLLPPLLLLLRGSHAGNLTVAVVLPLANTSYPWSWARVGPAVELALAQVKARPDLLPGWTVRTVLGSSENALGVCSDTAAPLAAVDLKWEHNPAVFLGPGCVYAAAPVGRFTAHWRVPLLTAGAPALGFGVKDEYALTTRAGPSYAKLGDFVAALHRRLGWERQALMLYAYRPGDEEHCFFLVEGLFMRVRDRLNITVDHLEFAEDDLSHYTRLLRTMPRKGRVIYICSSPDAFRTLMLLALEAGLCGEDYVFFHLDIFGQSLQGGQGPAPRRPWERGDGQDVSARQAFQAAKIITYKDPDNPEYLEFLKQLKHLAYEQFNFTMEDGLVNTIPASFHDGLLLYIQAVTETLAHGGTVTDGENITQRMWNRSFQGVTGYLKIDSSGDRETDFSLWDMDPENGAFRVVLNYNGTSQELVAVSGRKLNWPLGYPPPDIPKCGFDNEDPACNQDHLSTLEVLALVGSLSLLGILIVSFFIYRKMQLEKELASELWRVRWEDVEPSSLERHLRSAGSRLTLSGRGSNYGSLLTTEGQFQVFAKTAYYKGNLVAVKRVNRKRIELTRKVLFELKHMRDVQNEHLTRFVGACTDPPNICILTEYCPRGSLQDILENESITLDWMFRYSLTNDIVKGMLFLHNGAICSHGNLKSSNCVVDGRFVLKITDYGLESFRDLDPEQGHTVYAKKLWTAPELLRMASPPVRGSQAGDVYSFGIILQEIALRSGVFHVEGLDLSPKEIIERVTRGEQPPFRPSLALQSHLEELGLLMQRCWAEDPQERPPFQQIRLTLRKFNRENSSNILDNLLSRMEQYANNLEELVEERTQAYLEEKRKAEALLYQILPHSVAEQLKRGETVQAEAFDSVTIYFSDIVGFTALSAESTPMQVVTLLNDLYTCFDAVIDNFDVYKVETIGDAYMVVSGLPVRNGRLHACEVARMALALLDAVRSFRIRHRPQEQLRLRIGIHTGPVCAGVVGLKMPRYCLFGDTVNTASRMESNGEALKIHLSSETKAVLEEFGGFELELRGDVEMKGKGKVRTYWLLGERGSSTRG

COC(=O)CC=C[C@H](C)[C@H](Cc1ccccc1Br)OC
inactive: Potency [1] | Potency [2] | Potency [3] | Potency [4] | Potency [5]

COC[C@@H](O)[C@H]1OCc2cc(OC)ccc2[C@H]1C=Cc1ccccc1
inactive: Potency [1] | Potency [2] | Potency [3] | Potency [4] | Potency [5]

COc1ccc(-c2nc3c(c4c2C[C@H](c2ccccc2)OC4)CN(C(=O)NCc2ccco2)CC3)c(C)c1
inactive: activity, negative = inhibition [1] -0.324% [at 1.12 µM] | Potency [2] | Potency [3] | Potency [4] | Potency [5]

C=C(C)CCN1C(=O)NC(c2cccc(C(F)(F)F)c2)C(C(=O)OC)=C1C (stereo not given)
inactive: Potency [1] | Potency [2] | Potency [3] | Potency [4] | Potency [5]

COc1ccc(C=CNC(=O)Cc2ccc(OC)c(OC)c2)cc1
inactive: Potency [1] | Potency [2] | Potency [3] | Potency [4] | Potency [5]

COc1ccc([C@]23Cc4cc(C#N)ccc4[C@H](O2)c2c(c4ccc(OC)cc4oc2=O)O3)cc1
inactive: Potency [1] | Potency [2] | Potency [3] | Potency [4] | Potency [5]

COC(=O)N1[C@H]2CC[C@@]3(C)C=C(C)O[C@]1(C)C3c1ccccc12
inactive: Potency [1] | Potency [2] | Potency [3] | Potency [4] | Potency [5]

C#CCCCON=C1C[C@@H](O)[C@@H](O)[C@@H]2[C@H]3C(=O)N(C(C)(C)C)C(=O)[C@@H]3CC[C@H]12
inactive: Potency [1] | Potency [2] | Potency [3] | Potency [4] | Potency [5]

C=CCN=C1N[C@@H](c2ccccc2)[C@H](C(=O)OC)[C@@H](C)N1CC
inactive: Potency [1] | Potency [2] | Potency [3] | Potency [4] | Potency [5]

C=CCNC(=O)[C@H]1C=C(OC)C(=O)C[C@H](c2ccccc2)[C@H]1C
inactive: Potency [1] | Potency [2] | Potency [3] | Potency [4] | Potency [5]

COc1cc2c(cc1OC)CSC1C(=O)N(C)C(SC2)C(=O)N1C
inactive: Potency [1] | Potency [2] | Potency [3] | Potency [4] | Potency [5]

COc1ccc(-c2nc3c(c4c2C[C@H](c2ccccc2)OC4)CN(C(=O)C2CC2)CC3)c(C)c1
inactive: Potency [1] | Potency [2] | Potency [3] | Potency [4] | Potency [5]

COC(=O)C1=C(C)N(CCC(C)O[Si](C)(C)C(C)(C)C)C(=O)N(C(C)=O)C1c1ccccc1 (stereo not given)
inactive: Potency [1] | Potency [2] | Potency [3] | Potency [4] | Potency [5]

CC(=O)C1=C(C)N(Cc2ccco2)C(=O)NC1c1ccccc1 (stereo not given)
inactive: Potency [1] | Potency [2] | Potency [3] | Potency [4] | Potency [5]

C=CCN1c2ccccc2[C@]23CCC(=O)N(Cc4ccco4)C2=NC(C(=O)OC)=C(C(=O)OC)[C@H]13
inactive: Potency [1] | Potency [2] | Potency [3] | Potency [4] | Potency [5]

CCN1C(=O)[C@@H]2[C@H]3[C@H](O)[C@H](O)CC(=NOC[C@@H](O)COCc4ccco4)[C@@H]3CC[C@H]2C1=O
inactive: Potency [1] | Potency [2] | Potency [3] | Potency [4] | Potency [5]

CC1(OC(=O)c2ccc(Cl)nc2)C(=O)Cc2cc(-c3ccsc3)ncc2C1=O (stereo not given)
inactive: activity, negative = inhibition [1] -1.5% [at 1.12 µM] | Potency [2] | Potency [3] | Potency [4] | Potency [5]

COc1cccc([C@@H]2Oc3ccc(Br)cc3C(=O)[C@@H]2OC(=O)N[C@H](C)C2CCCCC2)c1
inactive: Potency [1] | Potency [2] | Potency [3] | Potency [4] | Potency [5]

COCCN1C(=O)NC(c2ccc(Br)cc2)C(C(C)=O)=C1C (stereo not given)
inactive: Potency [1] | Potency [2] | Potency [3] | Potency [4] | Potency [5]

COc1cccc([C@H]2Oc3ccc(OC)cc3C(=NOC[C@@H](C)[C@H](OCc3ccccc3)C(C)C)[C@H]2O)c1
inactive: Potency [1] | Potency [2] | Potency [3] | Potency [4] | Potency [5]

O=C(C=Cc1ccc2c(c1)OCO2)c1ccc(F)cc1
inactive: Potency [1] | Potency [2] | Potency [3] | Potency [4] | Potency [5]

COc1ccc(O[C@H]2C=C[C@@H](c3ccccc3)O[C@H]2COC(=O)CCC(C)=NO[C@@H](C)c2cc(-c3c(C)cc(C)cc3C)no2)cc1
inactive: Potency [1] | Potency [2] | Potency [3] | Potency [4] | Potency [5]

CCOC(=O)C(c1ccc(OC)c(OC)c1)C1c2ccccc2C=C(C)N1C(=O)OC (stereo not given)
inactive: activity, negative = inhibition [1] -0.0023% [at 1.12 µM] | Potency [2] | Potency [3] | Potency [4] | Potency [5]

CCCCC1=CC2=C(c3ccco3)C(=O)C(C)(OC(=O)c3ccc(OC)cc3)C(=O)C2=CN1c1ccc(OC)cc1 (stereo not given)
inactive: activity, negative = inhibition [1] -0.773% [at 1.12 µM] | Potency [2] | Potency [3] | Potency [4] | Potency [5]

COC(=O)[C@H](COC(C)(C)C)NC(=O)O[C@@H]1C(=O)c2ccc(OC)cc2O[C@H]1c1ccc2c(c1)OCO2
inactive: Potency [1] | Potency [2] | Potency [3] | Potency [4] | Potency [5]

C[C@H]1C[C@@H](C)O[C@@]2(C1)C(=O)Nc1ccccc12
inactive: Potency [1] | Potency [2] | Potency [3] | Potency [4] | Potency [5]
